# Data reported in PubChem BioAssay (NCATS).
# “And” between values parts separate entries of the source, which are not always exact repeats. Identical values can stand only once. A number with no mark means an inactive call. Results filed as inconclusive are left out. Where a call stands in place of a potency, no number is given. The source made the active and inactive calls. Unless noted, the call rests on the fitted dose curve; in most records, active means well fitted curve in the direction sought with a large enough effect; inconclusive means small, poorly fitted or top-dose-only effect, or another doubt; inactive means no such curve, though single readings can be large; an effect the other way counts as inactive or inconclusive.
# Key:
# PA-1 = test: Primary qHTS to identify gynecologic anti-cancer compounds using libraries of approved drugs and bioactive compounds (AID 1345084); conditions: Gynecologic cancer cell panel viability, ATPlite luminescence, 48 h; series mostly up to 57.5 µM; further: nearly all actives have a fitted effect of over 55% in size; further: potency means the concentration at half of the fitted maximal effect
# Summary of the method: (§1)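 Cells, 1,000 per well, were allowed to settle for 16 h at 37 C before compound addition. Five concentrations were tested for 48 h, and viability was read by ATPlite luminescence after 15 min at room temperature.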
# Tov-21-G = test: as above; conditions: Gynecologic cancer cell panel viability, ATPlite luminescence, 48 h; series mostly up to 57.5 µM
# Summary of the method: as §1
# Tov112D = test: as above; conditions: Gynecologic cancer cell panel viability, ATPlite luminescence, 48 h; series mostly up to 57.5 µM
# Summary of the method: as §1
# [1] = Drug repurposing screens with cells derived from glioblastoma tumor samples (AID 1345199); conditions: GBM patient neurospheres viability, ATP luminescence, 48 h; further: nearly all actives have a fitted effect of over 40% in size; further: potency means the concentration at half of the fitted maximal effect
# Summary of the method: (§2)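 Four patient lines of CD133+ GBM neurospheres were screened at several concentrations; hits were retested in those lines plus three slower-growing GBM lines, using 48-hour treatment and ATP-based viability.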
# astro = test: as above; conditions: viability, ATP luminescence, 48 h; series mostly up to 45.9 µM
# Summary of the method: as §2
# SKOV3 = test: Primary qHTS to identify gynecologic anti-cancer compounds using libraries of approved drugs and bioactive compounds (AID 1345084); conditions: Gynecologic cancer cell panel viability, ATPlite luminescence, 48 h; series mostly up to 57.5 µM; further: nearly all actives have a fitted effect of over 55% in size; further: potency means the concentration at half of the fitted maximal effect
# Summary of the method: as §1
# [2] = biological target: Nuclear receptor subfamily 1 group I member 2 (Rattus norvegicus) (UniProt Q9R1A7); test: qHTS assay for small molecule activators of the rat pregnane X receptor (rPXR) signaling pathway (AID 651751; call rule not given here); conditions: rPXR reporter cells, luciferase (One-Glo), 24 h
# Nuclear receptor subfamily 1 group I member 2 (Rattus norvegicus), sequence (Q9R1A7 whole entry, looked up): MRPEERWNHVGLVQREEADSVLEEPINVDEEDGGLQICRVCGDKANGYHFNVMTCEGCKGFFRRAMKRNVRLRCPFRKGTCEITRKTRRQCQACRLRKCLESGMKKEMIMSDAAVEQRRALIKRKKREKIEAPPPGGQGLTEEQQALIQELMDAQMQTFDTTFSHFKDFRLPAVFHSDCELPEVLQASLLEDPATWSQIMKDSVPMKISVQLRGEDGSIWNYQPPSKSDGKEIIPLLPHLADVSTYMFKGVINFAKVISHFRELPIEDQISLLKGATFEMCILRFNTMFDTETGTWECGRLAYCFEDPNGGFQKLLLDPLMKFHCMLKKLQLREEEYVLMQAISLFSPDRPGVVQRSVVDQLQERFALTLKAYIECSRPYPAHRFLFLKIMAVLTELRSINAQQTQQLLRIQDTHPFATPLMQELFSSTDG
# [3] = qHTS assay for small molecule activators of the human pregnane X receptor (PXR) signaling pathway (AID 720659; call rule not given here)
# [4] = at 46.1 µM (top of the series), tumour line C
# [5] = at 45.9 µM (top of the series), tumour line B
# [6] = at 45.9 µM (top of the series), tumour line D
# [7] = at 20 µM (top of the series), tumour line C
# [8] = at 21.2 µM (top of the series), tumour line B
# [9] = at 46 µM (top of the series), tumour line A
structure (smiles),measurement,setting,value
O=c1[nH]c(=O)n([C@H]2CCCO2)cc1F,Potency,PA-1,inactive
same,Potency,Tov-21-G,inactive
same,Potency,Tov112D,inactive
Clc1ccc2c(c1)CCc1cccnc1C2=C1CCNCC1,Potency,PA-1,inactive
same,Potency,Tov-21-G,inactive
same,Potency,Tov112D,inactive
same,"activity, negative = cell killing",[1]; [4],0.244%
same,Potency,[1]; tumour line A,5.01 µM (active)
same,Potency,[1]; tumour line B,12.6 µM (active)
same,Potency,[1]; tumour line D,20 µM (active)
CCN1CCC[C@H]1CNC(=O)c1c(OC)ccc(Br)c1OC,Potency,PA-1,inactive
same,Potency,Tov-21-G,inactive
same,Potency,Tov112D,inactive
same,"activity, negative = cell killing",[1]; [5],-5.99%
same,"activity, negative = cell killing",[1]; [6],-23.8%
same,"activity, negative = cell killing",[1]; [4],-7.43%
same,Potency,astro,inactive
c1ccc(OCc2ccc(CCCN3CCOCC3)cc2)cc1,Potency,PA-1,inactive
same,Potency,SKOV3,inactive
same,Potency,Tov-21-G,inactive
same,Potency,Tov112D,inactive
same,Potency,astro,inactive
C=C(CC)C(=O)c1ccc(OCC(=O)O)c(Cl)c1Cl,Potency,PA-1,inactive
same,Potency,SKOV3,inactive
same,"activity, negative = cell killing",[1]; [4],1.71%
same,max response,[2],-15%
same,outcome,[3],inactive
COc1cc2c(cc1OC)C(C(C(=O)N(CCc1ccc(OC)c(OC)c1OC)CCc1ccc(OC)c(OC)c1OC)c1ccccc1)=NCC2 (stereo not drawn),Potency,PA-1,inactive
same,Potency,SKOV3,inactive
same,Potency,Tov-21-G,inactive
same,Potency,Tov112D,inactive
same,Potency,astro,inactive
CN1[C@@H]2CC[C@H]1CC(OC(=O)c1c[nH]c3ccccc13)C2 (stereo partly drawn),Potency,PA-1,inactive
same,Potency,Tov-21-G,inactive
same,Potency,Tov112D,inactive
same,"activity, negative = cell killing",[1]; [5],0.619%
same,"activity, negative = cell killing",[1]; [6],-12.6%
same,"activity, negative = cell killing",[1]; [4],13.1%
same,Potency,[1]; tumour line A,11.2 µM (active)
same,Potency,astro,inactive
C/C=C(/C(=C/C)c1ccc(O)cc1)c1ccc(O)cc1,Potency,PA-1,inactive
same,Potency,Tov-21-G,inactive
same,Potency,Tov112D,inactive
same,"activity, negative = cell killing",[1]; [7],-5.62%
same,"activity, negative = cell killing",[1]; [8],-8.12%
same,"activity, negative = cell killing","[1]; at 21.2 µM (top of the series), tumour line D",-22.4%
CC(C)(C)CC(C)(C)c1ccc(OCCOCC[N+](C)(C)Cc2ccccc2)cc1,Potency,PA-1,14.1 µM (active)
same,Potency,SKOV3,12.6 µM (active)
same,Potency,Tov112D,inactive
same,Potency,astro,20 µM (active)
CCCCC1=NC2(CCCC2)C(=O)N1Cc1ccc(-c2ccccc2-c2nn[nH]n2)cc1,Potency,PA-1,inactive
same,Potency,Tov-21-G,inactive
same,Potency,Tov112D,inactive
same,"activity, negative = cell killing",[1]; [5],-9.67%
same,"activity, negative = cell killing",[1]; [6],-0.133%
same,"activity, negative = cell killing",[1]; [9],-12.9%
same,"activity, negative = cell killing",[1]; [4],8.98%
same,Potency,astro,inactive
CCCN1CCCC[C@H]1C(=O)Nc1c(C)cccc1C,Potency,PA-1,inactive
same,Potency,Tov-21-G,inactive
same,Potency,Tov112D,inactive
same,"activity, negative = cell killing",[1]; [5],-11.5%
same,"activity, negative = cell killing",[1]; [6],-25.5%
same,"activity, negative = cell killing",[1]; [4],-6.18%
same,Potency,[1]; tumour line A,35.5 µM (active)
same,Potency,astro,inactive
CC(C)COC(=O)c1ccc(N)cc1,Potency,PA-1,inactive
same,Potency,Tov-21-G,inactive
same,Potency,Tov112D,inactive
same,"activity, negative = cell killing",[1]; [5],-9.56%
same,"activity, negative = cell killing",[1]; [6],-18.7%
same,"activity, negative = cell killing",[1]; [4],-7.77%
same,Potency,astro,inactive
CC(CCc1ccccc1)NCC(O)c1ccc(O)c(C(N)=O)c1 (stereo not drawn),Potency,PA-1,inactive
same,Potency,SKOV3,inactive
same,Potency,Tov112D,inactive
same,"activity, negative = cell killing",[1]; [5],-24.2%
same,"activity, negative = cell killing",[1]; [6],-11.2%
same,"activity, negative = cell killing",[1]; [4],-24%
same,Potency,astro,inactive
CN(C/C=C/c1ccccc1)Cc1cccc2ccccc12,Potency,PA-1,inactive
same,Potency,Tov-21-G,inactive
same,Potency,Tov112D,inactive
same,"activity, negative = cell killing",[1]; [5],-26.7%
same,"activity, negative = cell killing",[1]; [6],-18.5%
same,"activity, negative = cell killing",[1]; [4],-27.1%
same,Potency,astro,inactive
CCOC(=O)COc1ccc2c(C)c(CCN(CC)CC)c(=O)oc2c1Cl,Potency,PA-1,inactive
same,Potency,SKOV3,15.8 µM (active)
same,Potency,Tov112D,inactive
same,"activity, negative = cell killing",[1]; [5],-13.9%
same,"activity, negative = cell killing",[1]; [4],-21.4%
same,Potency,[1]; tumour line A,11.2 µM (active)
same,Potency,astro,inactive
CCCCCCCCCCOCC(O)CN (stereo not drawn),Potency,PA-1,inactive
same,Potency,Tov-21-G,inactive
same,Potency,Tov112D,inactive
same,Potency,astro,28.2 µM (active)
COC1=CC(=O)C[C@@H](C)[C@]12Oc1c(Cl)c(OC)cc(OC)c1C2=O,Potency,SKOV3,inactive
same,"activity, negative = cell killing",[1]; [5],-17.6%
same,"activity, negative = cell killing",[1]; [6],-7.65%
same,"activity, negative = cell killing",[1]; [4],-2.75%
O=C1OC(c2ccc(O)cc2)(c2ccc(O)cc2)c2ccccc21,Potency,PA-1,inactive
same,Potency,Tov-21-G,inactive
same,Potency,Tov112D,inactive
same,"activity, negative = cell killing",[1]; [5],-16.9%
same,"activity, negative = cell killing",[1]; [6],-16.2%
same,"activity, negative = cell killing",[1]; [4],2.26%
same,max response,[2],7.44% and -0.397%
C[C@]12CC[C@@H]3c4ccc(O)cc4CC[C@H]3[C@@H]1C[C@@H](O)[C@@H]2O,Potency,SKOV3,inactive
same,Potency,Tov-21-G,inactive
same,Potency,Tov112D,inactive
same,"activity, negative = cell killing",[1]; [5],-9.53%
same,"activity, negative = cell killing",[1]; [6],-17.2%
same,"activity, negative = cell killing",[1]; [4],22.1%
same,Potency,astro,inactive
CC(=O)[C@H]1CC[C@H]2[C@@H]3C[C@H](C)C4=CC(=O)CC[C@]4(C)[C@H]3[C@@H](O)C[C@]12C,Potency,SKOV3,inactive
same,Potency,Tov-21-G,inactive
same,Potency,Tov112D,inactive
same,"activity, negative = cell killing",[1]; [7],12.3%
same,"activity, negative = cell killing",[1]; [8],-24.6%
same,Potency,astro,inactive
Oc1c(I)cc(I)c2cccnc12,Potency,SKOV3,inactive
same,Potency,Tov112D,inactive
CCN(CC)C(=O)/C(C#N)=C/c1cc(O)c(O)c([N+](=O)[O-])c1,Potency,SKOV3,inactive
same,Potency,Tov-21-G,inactive
same,"activity, negative = cell killing",[1]; [5],-9.02%
same,"activity, negative = cell killing",[1]; [6],4.73%
same,"activity, negative = cell killing",[1]; [9],-20%
same,"activity, negative = cell killing",[1]; [4],7.42%
CCCCOc1ccc(C(=O)CCN2CCCCC2)cc1,Potency,PA-1,inactive
same,Potency,Tov-21-G,inactive
same,Potency,Tov112D,inactive
same,"activity, negative = cell killing",[1]; [7],-2.49%
same,Potency,[1]; tumour line A,4.47 µM (active)
same,Potency,astro,inactive
O=C(CCCN1CCC(O)(c2ccc(Br)cc2)CC1)c1ccc(F)cc1,Potency,SKOV3,inactive
same,Potency,Tov-21-G,inactive
same,Potency,Tov112D,inactive
same,"activity, negative = cell killing",[1]; [7],5.41%
same,Potency,[1]; tumour line A,3.55 µM (active)
same,Potency,[1]; tumour line D,8.91 µM (active)
same,Potency,astro,inactive
